Five molecules from PubChem BioAssay can be followed below.

Active and inactive are the calls of the source. Unless noted, the rule behind the calls is not given here.

Experiment [1] can be described thus: compounds binding Alexa647 anti-His antibody – biochemical, small-molecule microarray, 635 nm fluorescence, artefact control for SMM control protein annotation, primary screen (AID 1128).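 Note: score merges feature fluorescence with signal-to-noise for each printed compound spot.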 Particulars: higher = more signal.
Experiment [2] relates to Human papillomavirus type 1a E7 protein (residues 1-88). As to the kind of experiment: HPV1a E7 small-molecule binders, primary screen, biochemical, small-molecule microarray, residues 1-88, 635 nm (AID 1129). To be noted: small-molecule microarray binding, fluorescence 635 nm; higher = more signal.
Experiment [3] addresses Focal adhesion kinase 1 (Homo sapiens) (UniProt Q05397). As to the kind of experiment: PTK2 protein binding on printed compound slides – biochemical, small-molecule microarray, 635/667 nm fluorescence, BSA, DTT, primary screen (AID 1130).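 Note: composite of spot emission at 667 nm and signal to noise over triplicate slides.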 To be noted: 635 nm fluorescence, higher = more signal.
The subject of experiment [4] is Fibrinogen (Alexa647-labelled). Put plainly: Alexa647-fibrinogen binding to printed small molecules – biochemical, small-molecule microarray, 635/667 nm fluorescence, artefact control for SMM control-protein annotation, profiling panel (AID 1131).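 Note: z-score merges 667 nm fluorescence with per-spot signal-to-noise over triplicate slides.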 To be noted: fibrinogen-A647 binding fluorescence, higher = more signal.
Experiment [5] deals with Follistatin (Homo sapiens) (UniProt P19883). As to the kind of experiment: FST protein binding to printed compounds – biochemical, small-molecule microarray, 635/667 nm fluorescence, primary screen (AID 1132). Particulars: 635 nm fluorescence, higher = more signal.
Experiment [6] deals with Fibroblast growth factor 2 (Homo sapiens) (UniProt P09038). As to the kind of experiment: basic fibroblast growth factor binding to printed compounds – biochemical, small-molecule microarray, 635/667 nm fluorescence, primary screen (AID 1133). Particulars: FGF2, fluorescence 635/667, higher = more signal.
Experiment [7] in a line: JC-1 mitochondrial potential readout, lung cancer cells – cell-based, A549, JC-1 fluorescence, basal, 24 h, 100 nL, profiling panel (AID 1138).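 Note: A549 lung adenocarcinoma cells under basal conditions with no added stimulus; test concentration not given here.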 To be noted: higher = more signal.
The next experiment has as its system Lefty1. As to the kind of experiment: Lefty1 protein binding to printed compounds – biochemical, small-molecule microarray, 635/667 nm fluorescence, primary screen (AID 1139). To be noted: fluorescence 635/667, higher = more signal.
For experiment [8], the system named is wheat germ agglutinin (Triticum aestivum), Alexa647-labelled. As to the kind of experiment: Alexa647-WGA lectin binding to printed small molecules – biochemical, small-molecule microarray, 635/667 nm fluorescence, artefact control for SMM control-protein annotation, profiling panel (AID 1140).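 Note: score merges 667 nm feature emission with signal to noise over triplicate slides.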 To be noted: WGA-A647 binding, 635 nm fluorescence, higher = more signal.

Experiment [9] concerns the target Luciferin 4-monooxygenase (Photinus pyralis) (UniProt P08659). As to the kind of experiment: inhibition of purified Photinus pyralis luciferase – biochemical, luminescence, purified enzyme, 2006 set, primary screen (AID 1141).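 Note: cell-free assay with purified firefly luciferase at 100 ng per well in PBS; test concentration not given here.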 Particulars: purified firefly luciferase, SteadyGlo luminescence, 30 min; higher = more signal, called active from +8 up or from −8 down.
In experiment [10] the test system is Wnt5a (protein binding on small-molecule microarray). Put plainly: small molecules binding Wnt5a protein – biophysical, small-molecule microarray, 635/667 nm fluorescence, primary screen (AID 1142).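 Note: fluorescence read at 667 nm with signal to noise per printed feature.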 To be noted: 635 nm fluorescence, higher = more signal.
Experiment [11] can be described thus: ATP-based viability of Huh7 replicon cells – cell-based, CellTiter-Glo luminescence, basal, 48 h, cytotoxicity control for HCV replication inhibitor project, primary screen (AID 1143).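 Note: Huh7 hepatoma cells carrying a hepatitis C replication reporter with no stimulus; test concentration not given here.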 To be noted: higher = more signal, called active from +8 up or from −8 down.
A short description of experiment [12]: Pseudomonas biofilm growth suppression – PAO1 strain, BacTiter-Glo luminescence, LB-PBS, primary screen (AID 1144). Particulars: P. aeruginosa PAO1 biofilm, 12 h, higher = more signal.
The nature of experiment [13]: basal CRE-LacZ reporter activity in PC12 – cell-based, unstimulated, primary screen (AID 1145). To be noted: no forskolin, luminescence, 4.5 h, higher = more signal, called active from +8 up or from −8 down.
Experiment [14] can be described thus: forskolin-driven CRE-LacZ activity in PC12 – cell-based, CRE-LacZ reporter, forskolin-stimulated, primary screen (AID 1146).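 Note: PC12 cells with 6xCRE LacZ reporter stimulated by forskolin 10 µM; beta-galactosidase reporter signal reflecting CREB driven transcription.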 Particulars: luminescence, 4.5 h, higher = more signal, called active from +8 up or from −8 down.
The target in experiment [15] is Streptavidin (Streptomyces avidinii) (UniProt P22629). Put plainly: compounds binding control protein streptavidin – biophysical, small-molecule microarray, 635/667 nm fluorescence, artefact control for SMM compound annotation, primary screen (AID 1147).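 Note: signal reflects streptavidin binding to arrayed compounds as a control protein.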 To be noted: higher = more signal.
Experiment [16] is described as follows: probe aInhba binding on compound microarray – biochemical, small-molecule microarray, 635/667 nm fluorescence, primary screen (AID 1148).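 Note: score merges 667nm spot fluorescence with signal-to-noise for antibody binding to printed compounds.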 To be noted: higher = more signal.
Experiment [17] concerns the target Torsin-1A (Homo sapiens) (UniProt O14656). Put plainly: TOR1A wild-type binding on microarray – cell lysate, small-molecule microarray, lysate, 635/667 nm, primary screen (AID 1149). Particulars: COS7 hTOR1A-WT lysate, 635 nm fluorescence, higher = more signal.
The target is the same in experiment [18]. Put plainly: torsin A mutant lysate binding on microarrays – cell lysate, small-molecule microarray, COS7 lysate, 635/667 nm fluorescence, primary screen (AID 1150).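 Note: score pools 667 nm emission and signal to noise measuring lysate protein binding.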 To be noted: COS7 hTOR1A mutant lysate, 635 nm fluorescence, higher = more signal.
Experiment [19] deals with Sonic hedgehog protein (Shh). Put plainly: Sonic hedgehog microarray binding compounds – biochemical, small-molecule microarray, 635/667 nm fluorescence, primary screen (AID 1151).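 Note: Shh protein binding to compounds spotted on small-molecule microarray slides; score combines spot fluorescence intensity with signal-to-noise across triplicate slides.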 To be noted: 635 nm fluorescence, higher = more signal.

Chain of Follistatin (Homo sapiens) (P19883 whole entry, looked up): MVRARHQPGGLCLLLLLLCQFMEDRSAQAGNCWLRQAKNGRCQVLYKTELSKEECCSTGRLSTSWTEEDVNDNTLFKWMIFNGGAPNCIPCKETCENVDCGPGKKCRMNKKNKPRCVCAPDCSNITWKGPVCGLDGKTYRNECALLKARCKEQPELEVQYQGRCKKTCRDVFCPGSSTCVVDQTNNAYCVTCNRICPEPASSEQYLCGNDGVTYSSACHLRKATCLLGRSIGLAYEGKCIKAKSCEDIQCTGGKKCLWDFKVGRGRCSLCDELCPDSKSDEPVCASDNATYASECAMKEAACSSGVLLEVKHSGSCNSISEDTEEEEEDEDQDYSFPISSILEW
Chain of Fibroblast growth factor 2 (Homo sapiens) (P09038 whole entry, looked up): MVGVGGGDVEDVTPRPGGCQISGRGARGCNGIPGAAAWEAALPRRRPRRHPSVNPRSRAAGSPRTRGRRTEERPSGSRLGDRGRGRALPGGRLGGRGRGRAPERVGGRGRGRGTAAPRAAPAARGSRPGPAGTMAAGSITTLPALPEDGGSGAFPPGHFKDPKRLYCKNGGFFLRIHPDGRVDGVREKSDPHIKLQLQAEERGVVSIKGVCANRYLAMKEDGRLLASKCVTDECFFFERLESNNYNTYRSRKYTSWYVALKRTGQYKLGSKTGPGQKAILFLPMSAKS
Chain of Focal adhesion kinase 1 (Homo sapiens) (Q05397 whole entry, looked up): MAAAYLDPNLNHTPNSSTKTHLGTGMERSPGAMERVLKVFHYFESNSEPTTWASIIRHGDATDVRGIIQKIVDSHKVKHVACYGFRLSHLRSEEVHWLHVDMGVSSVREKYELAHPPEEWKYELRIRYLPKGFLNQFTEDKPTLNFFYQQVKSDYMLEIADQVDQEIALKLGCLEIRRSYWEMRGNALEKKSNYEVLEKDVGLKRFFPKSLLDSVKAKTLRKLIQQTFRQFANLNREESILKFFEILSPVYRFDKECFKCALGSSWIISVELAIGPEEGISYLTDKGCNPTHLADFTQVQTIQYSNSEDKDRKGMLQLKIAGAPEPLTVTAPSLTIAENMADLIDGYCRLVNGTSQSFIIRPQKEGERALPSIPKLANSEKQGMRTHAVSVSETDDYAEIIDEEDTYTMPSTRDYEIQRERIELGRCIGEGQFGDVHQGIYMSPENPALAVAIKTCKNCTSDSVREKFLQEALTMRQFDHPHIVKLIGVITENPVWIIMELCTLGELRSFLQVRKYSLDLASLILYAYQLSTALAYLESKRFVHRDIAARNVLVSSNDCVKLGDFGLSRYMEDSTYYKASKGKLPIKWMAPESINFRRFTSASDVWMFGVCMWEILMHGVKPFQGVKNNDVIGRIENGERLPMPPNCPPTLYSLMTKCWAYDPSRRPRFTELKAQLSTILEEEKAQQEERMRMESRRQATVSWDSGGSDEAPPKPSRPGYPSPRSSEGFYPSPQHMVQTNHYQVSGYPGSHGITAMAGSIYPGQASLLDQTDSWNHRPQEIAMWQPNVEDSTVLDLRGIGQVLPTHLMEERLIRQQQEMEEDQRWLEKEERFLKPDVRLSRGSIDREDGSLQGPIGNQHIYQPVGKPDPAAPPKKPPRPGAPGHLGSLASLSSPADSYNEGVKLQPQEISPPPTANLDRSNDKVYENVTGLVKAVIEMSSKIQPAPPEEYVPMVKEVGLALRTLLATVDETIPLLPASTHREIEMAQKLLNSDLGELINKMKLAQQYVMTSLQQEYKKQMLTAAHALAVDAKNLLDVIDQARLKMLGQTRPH
Chain of Luciferin 4-monooxygenase (Photinus pyralis) (P08659 whole entry, looked up): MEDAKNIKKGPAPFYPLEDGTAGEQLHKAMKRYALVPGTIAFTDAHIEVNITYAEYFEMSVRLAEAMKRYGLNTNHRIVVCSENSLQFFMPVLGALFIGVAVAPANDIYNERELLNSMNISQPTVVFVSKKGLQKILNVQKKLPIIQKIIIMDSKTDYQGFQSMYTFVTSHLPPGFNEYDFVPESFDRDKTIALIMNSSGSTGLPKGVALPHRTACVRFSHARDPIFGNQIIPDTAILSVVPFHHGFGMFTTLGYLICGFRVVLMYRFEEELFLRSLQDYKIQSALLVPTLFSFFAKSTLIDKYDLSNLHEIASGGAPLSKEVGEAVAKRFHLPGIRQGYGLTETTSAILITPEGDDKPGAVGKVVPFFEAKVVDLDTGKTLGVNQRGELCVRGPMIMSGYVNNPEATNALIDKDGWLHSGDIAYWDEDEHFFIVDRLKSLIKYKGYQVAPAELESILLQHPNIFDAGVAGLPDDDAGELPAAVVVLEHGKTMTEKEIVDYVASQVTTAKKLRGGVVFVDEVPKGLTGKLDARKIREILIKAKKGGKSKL
Chain of Torsin-1A (Homo sapiens) (O14656 whole entry, looked up): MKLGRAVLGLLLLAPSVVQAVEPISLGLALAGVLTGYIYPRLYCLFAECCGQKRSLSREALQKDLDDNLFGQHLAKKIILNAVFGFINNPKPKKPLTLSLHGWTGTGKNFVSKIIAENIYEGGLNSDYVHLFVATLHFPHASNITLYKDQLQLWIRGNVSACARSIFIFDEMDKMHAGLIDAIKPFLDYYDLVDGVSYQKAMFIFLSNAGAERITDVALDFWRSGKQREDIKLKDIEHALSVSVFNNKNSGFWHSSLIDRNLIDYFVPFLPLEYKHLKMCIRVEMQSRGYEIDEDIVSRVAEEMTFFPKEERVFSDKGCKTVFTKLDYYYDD
Chain of Streptavidin (Streptomyces avidinii) (P22629 whole entry, looked up): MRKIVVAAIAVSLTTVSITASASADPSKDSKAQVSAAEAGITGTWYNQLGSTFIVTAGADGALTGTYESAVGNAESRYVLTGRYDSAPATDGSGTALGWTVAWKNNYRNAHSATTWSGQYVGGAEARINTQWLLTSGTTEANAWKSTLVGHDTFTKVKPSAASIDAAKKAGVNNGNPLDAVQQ

Regarding `CC(C)NC(=O)[C@@]1(Cc2ccccc2I)c2ccccc2C(=O)N(C2CCCCC2)[C@H]1c1ccc(CO)cc1`, the composite z-score in experiment [1] stood at 2.52; in [2], 1.24; in experiment [3], 0.628; in experiment [4] it was 0.991; in [5], 1.17; in [6], 0.148. In addition, the composite z-score was found to be 0.227 with Lefty1; 0.916 in experiment [8]; 0.345 in [10]; 0.999 in [15]; 0.122 in experiment [16]; 0.457 in the experiment with Torsin-1A (Homo sapiens) [17]. In addition, the results for the composite z-score (with Torsin-1A (Homo sapiens) [18]; in [19]) were 0.559 and 0.28, respectively. Also, the z-score in [7] is -0.105; in experiment [9], 0.95 (inactive); in experiment [11], -3.83 (inactive); in [12], -1.09 (inactive); in experiment [13], 0.531 (inactive); in [14] it was 0.24 (inactive).
As to `O=C1NC(=O)C2C1C=CC(C(O)C=Cc1ccc([N+](=O)[O-])cc1)N2Nc1ccccn1` (stereo not given), the composite z-score in experiment [1] is 2.75; in [2] it was 0.235; in experiment [3], -0.0708; in experiment [4], 0.123; in [5], 0.637; in experiment [6], 1.92. Further, the composite z-score in the experiment on Lefty1 is 0.509; in [8] it was 0.551; in [10] it was 0.421; in experiment [15], -0.208; in experiment [16], 0.0694; with Torsin-1A (Homo sapiens) [17] it was 0.151. The composite z-score in the experiment with Torsin-1A (Homo sapiens) [18] was 0.13; in experiment [19] it was 0.809. Besides, the z-score in [7] is 0.361; in experiment [9], -1.07 (inactive); in experiment [11] it was 0.931 (inactive); in experiment [12], -1.23 (inactive); in experiment [13], 0.443 (inactive); in experiment [14] it was -0.28 (inactive).
Consider `COC(=O)C[C@H]1O[C@]2(C(=O)N(Cc3ccccc3)c3ccc(I)cc32)[C@@H](C)[C@@H]1[Si](C)(C)c1ccc(OC)cc1`, for which the composite z-score in experiment [1] was -0.421; in experiment [2] it was -0.807; in experiment [3] it was -0.172; in experiment [4], -0.774; in experiment [5], -0.274; in experiment [6], -0.222. The composite z-score was -0.603 in the experiment with Lefty1; 0.322 in [8]; -0.213 in [10]; 0.0595 in [15]; -0.106 in experiment [16]; -0.181 in the experiment with Torsin-1A (Homo sapiens) [17]. In addition, the composite z-score was -0.0957 in the experiment with Torsin-1A (Homo sapiens) [18] and -0.657 in experiment [19]. The z-score in [7] is 0.0578; in experiment [9], 0.417 (inactive); in experiment [11], -1.09 (inactive); in [12], -0.135 (inactive); in [13], -0.505 (inactive); in [14], -0.522 (inactive).
In the case of `O=C1C2C=CC(C(O)C(c3ccccc3)c3ccccc3)N(Nc3ccc([N+](=O)[O-])cc3)C2C(=O)N1c1ccccc1` (stereo not given), the composite z-score in [1] was 1.79; in experiment [2], 1.24; in experiment [3], 0.248; in experiment [4], 0.953; in experiment [5], 1.04; in [6], -0.255. The composite z-score in the experiment on Lefty1 is 0.35; in [8], 1.28; in experiment [10], 0.528; in experiment [15], 1.13; in experiment [16], 0.0183; with Torsin-1A (Homo sapiens) [17], 0.738. Further, the results for the composite z-score (with Torsin-1A (Homo sapiens) [18]; in experiment [19]) were 0.871 and 0.762, respectively. The z-score in [7] was -0.351; in experiment [9], 1.66 (inactive); in experiment [11], -0.664 (inactive); in experiment [12] it was -1.81 (inactive); in [13], -0.433 (inactive); in experiment [14], 0.384 (inactive).
Take `NC(=O)[C@H]1[C@@H]2C(=O)O[C@@H](c3ccccc3)[C@@H](c3ccccc3)N2[C@@H](c2ccc(O)cc2)[C@]12C(=O)Nc1ccc(C#CCCO)cc12`: the composite z-score in [1] was 2.14; in [2], -1.66; in experiment [3], -0.574; in experiment [4] it was -1.74; in experiment [5] it was -0.458; in experiment [6] it was -0.581. Moreover, the composite z-score in the experiment with Lefty1 is -0.997; in experiment [8], -1.4; in [10] it was -0.183; in [15], -1.57; in experiment [16] it was -0.0044; in the experiment with Torsin-1A (Homo sapiens) [17] it was -1.39. Besides, the composite z-score in the experiment with Torsin-1A (Homo sapiens) [18] is 0.806; in experiment [19], 0.35. The z-score in [7] was -1.14; in experiment [9], -0.0824 (inactive); in [11] it was 0.134 (inactive); in experiment [12] it was -0.453 (inactive); in experiment [13] it was -0.258 (inactive); in experiment [14], 0.278 (inactive).
